Laboratory results taken from the supplement of paper PMC8728848.
About 410 targets per protein were measured; listed, in parts, are those with the strongest signals and a random draw of the rest.

Assays:
Experiment in all cases: glycan array binding signal (z-score within array); higher = stronger binding
Conditions in all cases: glycan notation: IUPAC condensed, linker removed
[1] = target: Fuc(a1-2)Gal(b1-3)[Fuc(a1-4)]GlcNAc(b1-3)[Gal(b1-4)GlcNAc(b1-6)]Gal(b1-4)Glc
Method in brief: (§1)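 The binding signal is a Z-score computed within each array. Data were drawn from 3228 arrays in the Consortium for Functional Glycomics database, restricted to those with a known protein sequence. Scores were averaged over arrays of the same protein sequence at different concentrations or buffers, and over linkers, and negative values can be taken as non-binding.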

Fuc(a1-2)Gal(b1-4)Glc = target: Fuc(a1-2)Gal(b1-4)Glc
Method in brief: as §1

[2] = target: Fuc(a1-2)Gal(b1-4)[Fuc(a1-3)]GlcNAc(b1-3)GalNAc
Method in brief: as §1

[3] = target: Fuc(a1-2)[Gal(a1-4)]Gal(b1-4)GlcNAc
Method in brief: as §1

[4] = target: Fuc(a1-2)[GalNAc(a1-3)]Gal
Method in brief: as §1

[5] = target: Fuc(a1-3)[Gal(b1-4)]GlcNAc(b1-6)GalNAc
Method in brief: as §1

[6] = target: Fuc(a1-3)[GalNAc(b1-4)]GlcNAc
Method in brief: as §1

[7] = target: Gal(a1-3)Fuc(a1-2)Gal(b1-4)GlcNAc(b1-3)[Gal(a1-3)Fuc(a1-2)Gal(b1-4)GlcNAc(b1-6)]GalNAc
Method in brief: as §1

[8] = target: Gal(a1-3)Gal(b1-3)GlcNAc(b1-2)Man(a1-3)[Gal(a1-3)Gal(b1-3)GlcNAc(b1-2)Man(a1-6)]Man(b1-4)GlcNAc(b1-4)GlcNAc
Method in brief: as §1

[9] = target: Gal(a1-3)Gal(b1-4)[Fuc(a1-3)]GlcNAc(b1-2)Man(a1-3)[Gal(a1-3)Gal(b1-4)[Fuc(a1-3)]GlcNAc(b1-2)Man(a1-6)]Man(b1-4)GlcNAc(b1-4)GlcNAc
Method in brief: as §1

Gal(a1-4)Gal(b1-4)Glc = target: Gal(a1-4)Gal(b1-4)Glc
Method in brief: as §1

[10] = target: Gal(b1-3)GlcNAc(b1-6)Gal(b1-4)GlcNAc
Method in brief: as §1

[11] = target: Gal(b1-3)[Fuc(a1-4)]GlcNAc(b1-2)Man(a1-3)[Gal(b1-3)[Fuc(a1-4)]GlcNAc(b1-2)Man(a1-6)]Man(b1-4)GlcNAc(b1-4)GlcNAc
Method in brief: as §1

[12] = target: Gal(b1-4)GlcNAc(b1-2)Man(a1-3)Man(b1-4)GlcNAc(b1-4)GlcNAc
Method in brief: as §1

[13] = target: Gal(b1-4)GlcNAc(b1-2)Man(a1-3)[Gal(b1-4)GlcNAc(b1-2)Man(a1-6)]Man(b1-4)GlcNAc(b1-4)[Fuc(a1-6)]GlcNAc
Method in brief: as §1

[14] = target: Gal(b1-4)GlcNAc(b1-2)Man(a1-6)Man(b1-4)GlcNAc(b1-4)GlcNAc
Method in brief: as §1

[15] = target: Gal(b1-4)GlcNAc(b1-3)[Gal(b1-4)GlcNAc(b1-6)]GalNAc
Method in brief: as §1

[16] = target: Gal(b1-4)GlcNAc(b1-6)[Gal(b1-3)]GalNAc
Method in brief: as §1

Gal3S(b1-4)GlcNAc = target: Gal3S(b1-4)GlcNAc
Method in brief: as §1

[17] = target: Gal3S(b1-4)[Fuc(a1-3)]Glc
Method in brief: as §1

Gal3S4S(b1-4)GlcNAc = target: Gal3S4S(b1-4)GlcNAc
Method in brief: as §1

Gal3S6S(b1-4)GlcNAc = target: Gal3S6S(b1-4)GlcNAc
Method in brief: as §1

GalNAc(b1-3)Gal = target: GalNAc(b1-3)Gal
Method in brief: as §1

Glc(b1-4)Glc = target: Glc(b1-4)Glc
Method in brief: as §1

[18] = target: GlcNAc(a1-4)Gal(b1-4)GlcNAc(b1-3)Gal(b1-4)GlcNAc
Method in brief: as §1

[19] = target: GlcNAc(a1-4)Gal(b1-4)GlcNAc(b1-3)Gal(b1-4)[Fuc(a1-3)]GlcNAc(b1-3)Gal(b1-4)[Fuc(a1-3)]GlcNAc
Method in brief: as §1

[20] = target: GlcNAc(a1-6)Gal(b1-4)GlcNAc
Method in brief: as §1

[21] = target: GlcNAc(b1-6)Gal(b1-4)GlcNAc
Method in brief: as §1

Kdn(a2-3)Gal(b1-3)GalNAc = target: Kdn(a2-3)Gal(b1-3)GalNAc
Method in brief: as §1

[22] = target: Man(a1-2)Man(a1-3)[Man(a1-2)Man(a1-6)]Man
Method in brief: as §1

[23] = target: Man(a1-2)Man(a1-3)[Man(a1-2)Man(a1-6)]Man(a1-6)[Man(a1-2)Man(a1-2)Man(a1-3)]Man
Method in brief: as §1

[24] = target: Man(a1-2)Man(a1-3)[Man(a1-2)Man(a1-6)]Man(a1-6)[Man(a1-2)Man(a1-2)Man(a1-3)]Man(b1-4)GlcNAc(b1-4)GlcNAc
Method in brief: as §1

[25] = target: Man(a1-2)Man(a1-6)[Man(a1-3)]Man(a1-6)[Man(a1-2)Man(a1-2)Man(a1-3)]Man(b1-4)GlcNAc(b1-4)GlcNAc
Method in brief: as §1

[26] = target: Neu5Ac(a2-3)Gal(b1-3)[Neu5Ac(a2-6)]GalNAc
Method in brief: as §1

[27] = target: Neu5Ac(a2-3)Gal(b1-4)GlcNAc(b1-6)[Neu5Ac(a2-3)Gal(b1-3)]GalNAc
Method in brief: as §1

Neu5Ac(a2-6)Gal(b1-4)Glc = target: Neu5Ac(a2-6)Gal(b1-4)Glc
Method in brief: as §1

[28] = target: Neu5Ac(a2-6)Gal(b1-4)GlcNAc(b1-2)Man(a1-3)[Man(a1-6)]Man(b1-4)GlcNAc(b1-4)GlcNAc
Method in brief: as §1

B1: Eosinophil cationic protein (ECP) (Homo sapiens), P12724 (protein)
chain: MVPKLFTSQICLLLLLGLMGVEGSLHARPPQFTRAQWFAIQHISLNPPRCTIAMRAINNYRWRCKNQNTFLRTTFANVVNVCGNQSIRCPHNRTLNNCHRSRFRVPLLHCDLINPGAQNISNCTYADRPGRRFYVVACDNRDPRDSPRYPVVPVHLDTTI
How did the “glycan array binding signal (z-score)” value [1] turn out when B1 was run?
Its value is -0.315.

And the “glycan array binding signal (z-score)” value (Fuc(a1-2)Gal(b1-4)Glc)?
The value was -0.348.

What about the “glycan array binding signal (z-score)” value [2] of the same binder?
Its value is 2.14.

What about the “glycan array binding signal (z-score)” value [3] of the same binder?
Its value is -0.421.

And the “glycan array binding signal (z-score)” value [4]?
The value was -0.298.

What about the “glycan array binding signal (z-score)” value [5] of the same binder?
The value was 2.25.

And the “glycan array binding signal (z-score)” value [6]?
The value was -0.183.

And the “glycan array binding signal (z-score)” value [7]?
The value was 0.494.

What about the “glycan array binding signal (z-score)” value [8] of the same binder?
The value was 1.32.

What about the “glycan array binding signal (z-score)” value [9] of the same binder?
The value was 2.23.

What about the “glycan array binding signal (z-score)” value (Gal(a1-4)Gal(b1-4)Glc) of the same binder?
The value was -0.102.

And the “glycan array binding signal (z-score)” value [10]?
The value was -0.17.

What about the “glycan array binding signal (z-score)” value [11] of the same binder?
Its value is 0.007.

What about the “glycan array binding signal (z-score)” value [12] of the same binder?
Its value is -0.103.

What about the “glycan array binding signal (z-score)” value [13] of the same binder?
Its value is 0.16.

What about the “glycan array binding signal (z-score)” value [14] of the same binder?
The value was -0.08.

And the “glycan array binding signal (z-score)” value [15]?
The value was -0.091.

And the “glycan array binding signal (z-score)” value [16]?
Its value is -0.081.

And the “glycan array binding signal (z-score)” value (Gal3S(b1-4)GlcNAc)?
The value was 0.818.

And the “glycan array binding signal (z-score)” value [17]?
Its value is 2.4.

What about the “glycan array binding signal (z-score)” value (Gal3S4S(b1-4)GlcNAc) of the same binder?
The value was -0.557.

And the “glycan array binding signal (z-score)” value (Gal3S6S(b1-4)GlcNAc)?
The value was 2.7.

And the “glycan array binding signal (z-score)” value (GalNAc(b1-3)Gal)?
The value was -0.382.

And the “glycan array binding signal (z-score)” value (Glc(b1-4)Glc)?
Its value is 0.024.

What about the “glycan array binding signal (z-score)” value [18] of the same binder?
Its value is 8.33.

What about the “glycan array binding signal (z-score)” value [19] of the same binder?
Its value is 4.18.

What about the “glycan array binding signal (z-score)” value [20] of the same binder?
The value was 3.15.

What about the “glycan array binding signal (z-score)” value [21] of the same binder?
Its value is 0.126.

And the “glycan array binding signal (z-score)” value (Kdn(a2-3)Gal(b1-3)GalNAc)?
Its value is 0.204.

What about the “glycan array binding signal (z-score)” value [22] of the same binder?
The value was -0.495.

What about the “glycan array binding signal (z-score)” value [23] of the same binder?
The value was -0.174.

And the “glycan array binding signal (z-score)” value [24]?
Its value is -0.101.

What about the “glycan array binding signal (z-score)” value [25] of the same binder?
The value was 0.498.

What about the “glycan array binding signal (z-score)” value [26] of the same binder?
The value was -0.097.

What about the “glycan array binding signal (z-score)” value [27] of the same binder?
Its value is -0.004.

What about the “glycan array binding signal (z-score)” value (Neu5Ac(a2-6)Gal(b1-4)Glc) of the same binder?
The value was 0.151.

What about the “glycan array binding signal (z-score)” value [28] of the same binder?
Its value is -0.018.
